# Screening results deposited in PubChem BioAssay by several laboratories.
# TLR4 MyD88 comp: inhibitors of human TLR4-MyD88 binding; O00206+Q99836; HeLa CL3-4 TLR4/MyD88 BLA complementation, FRET ratio; inhibition, % at 8.4 µM; 200,000 tested, 0.18% active; AID 861; in the data active means inhibition above about 25%;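 further: 0% = vehicle and 100% = reference inhibitor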
# TLR9-MyD88 block: blocks human TLR9 binding to MyD88; Q9NR96+Q99836; inhibition, % at 4.98 µM; 340,000 tested, 0.21% active; CHO BLA complementation TLR9-MyD88, CCF4 FRET ratio;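 active means inhibition above the mean over all tested compounds plus 3 SD, cut at about 21% in these data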;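 further: 0% = DMSO only wells and 100% = clavulanate BLA inhibitor control wells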
# A1 inh: inhibitors of the anti-apoptotic protein A1, read as caspase activation; MEF A1-2A-BIM cells, Caspase-Glo 3/7 luminescence, 3 h; percent of clofoctol response, vehicle zero; caspase activation, % (no concentration beside the values); 330,000 tested, 0.066% active; AID 2462;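 active means over half of replicate activation scores above 10%, or exactly half above 10 with the replicate mean above 10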
# NOD2-RIPK2 inh: inhibitors of human NOD2-RIPK2 interaction; O43353; CHO BLA complementation NOD2-RIPK2, CCF4 ratio; inhibition, % at 4.98 µM; 360,000 tested, 0.38% active; AID 624267; in the data active means inhibition above about 21%;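 further: 0% = vehicle only and 100% = reference blocker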
# B2AR ag: human beta-2 adrenergic receptor agonism by FAP | P07550 | Am2.2-beta2AR cells, FAP receptor internalization, flow cytometry | response, % (concentration not given with the values) | 340,000 tested, 0.43% active | AID 504454;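 active means response above a set limit, near 3 SD of response in nonfluorescent compounds, cut at about 42% in these data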
# NTR1 ag: activates human neurotensin receptor 1; 330,000 tested, 0.17% active; NTR1-U2OS beta-arrestin-GFP spot imaging, agonist mode; activation, % at 20 µM;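 active means activation at or above 40% of the spot to cytoplasm intensity ratio, with at least 20 cells analyzed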;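 further: 0% = DMSO without peptide and 100% = 100 nM NTR1 peptide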
# Target sequence (P30989 whole entry, looked up): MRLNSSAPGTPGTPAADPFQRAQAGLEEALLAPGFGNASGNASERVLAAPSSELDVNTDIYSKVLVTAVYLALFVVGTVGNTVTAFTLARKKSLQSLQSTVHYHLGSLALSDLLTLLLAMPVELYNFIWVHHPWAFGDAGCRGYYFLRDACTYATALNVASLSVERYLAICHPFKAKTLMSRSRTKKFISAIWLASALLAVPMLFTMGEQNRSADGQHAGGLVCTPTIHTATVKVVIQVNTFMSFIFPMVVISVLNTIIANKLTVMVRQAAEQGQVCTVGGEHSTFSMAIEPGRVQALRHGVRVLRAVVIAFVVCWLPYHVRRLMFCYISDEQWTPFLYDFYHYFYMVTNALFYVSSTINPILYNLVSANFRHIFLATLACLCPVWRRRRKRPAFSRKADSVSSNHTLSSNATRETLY
# * marks the source's active call; other numbers are inactive results; x = no result shown. In the library only some 0.97% were active in any assay of this set; here they are far more common.
SMILES,TLR4 MyD88 comp,TLR9-MyD88 block,A1 inh,NOD2-RIPK2 inh,B2AR ag,NTR1 ag
CCc1cc2c(=O)c(-c3cnn(-c4ccccc4)c3)c(C)oc2cc1OCC(=O)Nc1cccc(C)c1,8.0,-2.1,7.9*,3.7,-0.6,1.9
Cn1c(=O)c2c(nc(NCCc3ccccc3)n2CC(=O)NCCc2ccccc2)n(C)c1=O,1.0,3.7,-0.4,-6.3,2.4,-0.1
COc1ccc2nc(C)cc(N/N=C/c3ccccc3)c2c1,x,-15.0,-1.3,-11.5,47.4*,-0.2
Cc1cc(C)cc(NC(=O)/C(C#N)=C/c2cn(CC(=O)NCc3ccco3)c3ccccc23)c1,-0.4,4.9,16.6*,-1.6,3.6,9.6
CCOC(=O)c1ccc(-c2ccc(/C=N/NC(=O)CN(c3ccccc3Cl)S(C)(=O)=O)o2)cc1,4.6,-2.2,-0.9,5.9,4.7,7.7
O=C(NCc1ccccc1Cl)c1cccc2c1C(=O)c1ccc(-c3ccc(OC(F)(F)F)cc3)cc1S2(=O)=O,x,-3.3,10.4*,2.0,-2.2,14.5
O=C(Nc1cccc(-c2nc3ccccc3[nH]2)c1)c1cccc(NC(=O)c2ccco2)c1,-9.2,9.7,-1.3,3.7,27.8,41.1*
O=C(COc1ccccc1)Nc1nc(-c2ccc(S(=O)(=O)N3CCOCC3)cc2)cs1,-4.3,3.9,-0.7,15.4,4.6,4.0
COC1CCN(Cc2cn(Cc3ccccc3)nc2-c2cc3ccccc3o2)CC1,-1.4,-3.7,-0.1,8.2,10.2,2.5
N#Cc1ccc(OCC(=O)OCC(=O)c2ccc[nH]2)cc1,x,5.3,x,2.0,48.7*,0.1
CCOC(=O)c1cc(-c2ccc(Cl)cc2)nc2onc(C)c12,3.6,x,-0.3,x,x,4.2
CC(C)(C)C(=O)NCCn1ccc2ccccc21,-1.9,0.8,0.2,-6.8,-6.4,-0.3
O=C(CCS(=O)(=O)c1ccccc1)N(CCCN1CCOCC1)c1nc2ccc(F)cc2s1,x,-2.4,5.3*,13.9,5.9,26.1
O=C(N/N=C/c1coc2ccccc2c1=O)c1cn(-c2ccccc2)nc1-c1ccccc1,-2.2,-9.9,-1.8,2.7,56.9*,3.7
O=[N+]([O-])c1cc(CN2CCN(c3ccccc3)CC2)c(O)c2ncccc12,-7.7,0.9,0.0,-2.9,43.7*,1.1
COc1cc(/C=C2\CCC/C(=C\c3ccc(O)c(OC)c3)C2=O)ccc1O,x,-1.7,0.9,3.5,43.1*,56.4*
O=C(Nc1ccc(Br)cc1)C1CC(c2c(F)cccc2Cl)=NO1 (stereo not given),x,-4.0,1.0,9.3,-1.4,1.7
Cn1ccnc1Sc1nnnn1-c1ccccc1,-15.1,-2.2,0.3,-15.2,-2.8,-0.4
CN(C)c1nc(Oc2ccc(N)cc2)nc(N(C)C)n1,-14.8,-0.3,0.2,8.9,76.7*,-0.3
N#C/C(=C/c1ccc(N2CCCCCC2)o1)c1ccc(F)cc1,2.1,23.7*,1.6,39.1*,-156.9,4.2
COc1ccc(NC(=O)c2cc(C3CCCCN3C(=O)CCc3ccccc3)on2)c(C)c1 (stereo not given),x,x,x,-1.2,x,x
O=C(COc1cc2oc(=O)c3c(c2cc1Cl)CCC3)Nc1ccc(CN2CCOCC2)cc1,x,1.4,-0.2,-0.5,42.3*,-0.3
Cc1cccc(C)c1NC(=O)C(C1CC1)n1c(=O)c(-c2ccccc2)nc2ccccc21 (stereo not given),x,x,x,8.4,x,x
Cc1ccccc1N1CCN(C2=NC(=O)/C(=C/c3cn[nH]c3-c3ccccc3)S2)CC1,1.4,4.2,0.3,-1.2,47.9*,2.8
COc1ccc(/C=N/NC(=O)c2nc(Cl)c(Cl)c(N)c2Cl)cc1COc1ccccc1F,-2.4,-2.9,-0.5,-3.5,49.8*,3.6
SMILES,TLR4 MyD88 comp,TLR9-MyD88 block,A1 inh,NOD2-RIPK2 inh,B2AR ag,NTR1 ag
COc1cc2oc3ccc(C#Cc4ccccn4)cc3c(=O)c2cc1OC,x,-10.2,1.3,-1.2,70.6*,7.0
Cn1cc(Br)c(C(=O)NC(=S)Nc2ccc(S(N)(=O)=O)cc2)n1,-3.0,-5.8,0.2,-9.9,6.2,2.3
O=C(NCc1ccccc1)c1cccc2c1C(=O)c1ccc(/C=C/c3ccccc3)cc1S2(=O)=O,x,3.0,1.9,10.1,-7.0,3.8
CC(C)Cc1nc2oc3c(Cl)ncnc3c2c2c1CCCC2,x,-3.6,0.3,0.6,25.2,34.2
O=C(c1ccc(OC2CCN(Cc3ccccc3OC(F)F)CC2)cc1)N1CCCC1,x,-10.0,0.5,7.2,-1.3,-0.2
CCOc1cccc2sc(N(CCCN(C)C)C(=O)c3ccc(S(=O)(=O)N(CC)Cc4ccccc4)cc3)nc12,x,-5.7,-0.8,6.5,24.7,52.2*
Cc1ccc(N2C(=O)c3cccc4c([N+](=O)[O-])ccc(c34)C2=O)c2cccnc12,x,8.5,1.4,13.4,17.5,-3.5
CC(NC(=O)/C(=C\c1ccco1)NC(=O)c1ccco1)C(=O)O (stereo not given),x,-4.8,0.0,3.5,1.9,-0.5
O=C1C(Cl)=C(Nc2ccc(O)cc2)C(=O)c2ccccc21,x,-1.8,0.0,-4.1,73.2*,-2.5
Cc1cc(/C=C2\NC(=S)N(C)C2=O)ccc1N1CCCC1,23.1,15.8,-1.7,18.5,-48.5,-3.6
CC(C)(C)Nc1nc(Cl)nc(N(C#N)CN2C(=O)c3ccccc3S2(=O)=O)n1,19.1,0.5,-0.6,9.4,45.3*,12.9
COc1ccc(C(=O)Cn2nnc(-c3ccccc3NC(=O)C3CCCCC3)n2)cc1,0.2,9.8,0.8,-12.5,12.9,-4.1
O=C(N[C@@H](Cc1ccccc1)C(=O)N1CCC2(CC1)NCCc1[nH]cnc12)c1cccc(Br)c1,x,6.3,-1.6,4.6,1.4,1.3
N#C/C(=C/c1ccc(N2CCOCC2)o1)c1ccc(Br)cc1,16.3,6.3,3.5,25.2*,-332.2,-2.4
COC(=O)c1ccc2nc(-c3ccc(OC)c(OC)c3)c(Cc3ccc(C)cc3)n2c1,x,x,x,-6.5,x,x
Cc1c(C=O)c(C=O)c(C)n1Cc1ccccc1,2.9,5.5,9.3*,0.9,15.3,-0.8
O=C(NCNC(=O)c1ccccc1)c1ccccc1,-0.8,5.5,0.1,-5.1,62.8*,1.2
COC(=O)c1scc(S(=O)(=O)C(C)(C)C)c1N,x,2.2,0.5,8.2,3.4,-0.9
Cc1cc(NC(=O)c2ccc3c(c2)OCCO3)ccc1NC(=O)c1ccco1,-1.6,x,-7.4,-7.4,-5.2,-0.3
COC1=CC(=O)C=C(OC)C1=O,x,15.0,x,21.9*,53.0*,x
CC(=O)Nc1ccc(NC(=O)CCCSc2nc3ccccc3s2)cc1,-10.1,-5.3,-0.2,-2.0,-2.8,1.6
CS(=O)(=O)N(CC(=O)N/N=C/c1ccccc1C(=O)O)c1cccc(Cl)c1Cl,x,-1.5,-0.3,1.4,9.6,0.9
COc1ccc(-c2noc(-c3cc4ccccc4oc3=O)n2)cc1,1.2,x,0.3,x,x,-0.7
COc1ccc(S(=O)(=O)NC2(C(F)(F)F)N=C(c3ccccc3)NC2=O)cc1 (stereo not given),-0.2,4.1,0.3,-12.0,3.6,-0.4
Nc1nc(-c2ccc(F)cc2)cc(C(F)(F)F)n1,-8.4,3.1,0.8,-4.8,-5.1,2.6
O=C(NC1CCCC1)c1cccc2c1C(=O)c1ccc(/C=C/c3ccccc3)cc1S2(=O)=O,x,2.2,40.2*,-5.3,4.0,1.6
